Shown are actives, neighbours in structure and some others; about 8.8% of the full set was active somewhere.
Lamin A splicing: changes lamin A minigene splicing in HeLa cells. HeLa LMNA splicing GFP/RFP minigene ratio, 48 h. Potency, µM (doses to about 46.1 µM), inactives show at the top dose ratio change, negative = inhibition, hits mostly inhibitors. hit rate 0.01% among 200,000. AID 1487; active means well fitted inhibition curve with a large enough effect in the signal ratio, with a control signal flat, not every such curve was filed as active; inconclusive means small, poorly fitted or top-dose-only effect, or effect the other way, or a change in a side signal; the % refers to the signal ratio; further: potency means the concentration at half of the fitted maximal effect; on the % scale 0 is the no-effect control and ±100 the full control effect
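S3 HeLa stable clones carrying a lamin A-EGFP splicing minigene plus DsRed2 were seeded at 600 cells/well in Opti-MEM with 2% FBS, pin-dosed and incubated 48 h at 37°C. Acumen cytometry (488 nm) gave the GFP/RFP total-intensity ratio.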
HTT aggregate: mutant huntingtin aggregation inhibition. hit rate 1.1% among 220,000. PC12 HttQ103-GFP aggregates, Acumen cytometry, 40 h. AID 1688. Potency, µM (doses to about 46.1 µM), for the others: at the top dose activity change, negative = inhibition, most hits filed as inhibitors; active means well fitted curve in the direction sought with a large enough effect; inconclusive means small, poorly fitted or top-dose-only effect, or another doubt; inactive means no such curve, though single readings can be large; an effect the other way counts as inactive or inconclusive; further: potency means the concentration at half of the fitted maximal effect; on the % scale 0 is the no-effect control and ±100 the full control effect; nearly all actives have a fitted effect of over 60% in size
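Ecdysone-promoter PC12 model expressing HTT exon 1 Q103 fused to GFP, induced by tebufenozide at 100 nM final. Compounds titrated; aggregates sized 1–25 µm scored on a 488 nm laser cytometer.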
HTT cytoprotect: protects HTT-Q103 PC12 cells, measured by ATP; PC12 HTT-Q103 induced, cytoprotection, ATP luminescence, 40 h; Potency, µM (titrated, usually from 56.4 µM), for inactives: cytoprotection (ATP increase), usual class: activators; hit rate 0.14% among 230,000; AID 1471; active means well fitted curve in the direction sought with a large enough effect; inconclusive means small, poorly fitted or top-dose-only effect, or another doubt; inactive means no such curve, though single readings can be large; an effect the other way counts as inactive or inconclusive; further: potency means the concentration at half of the fitted maximal effect; % of control where 0% means no effect; nearly all actives have a fitted effect of over 45% in size
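PC12 cells with ecdysone-inducible HTT exon 1 Q103-GFP, induced with 100 nM tebufenozide and co-treated with library compounds in a dose series (1536-well, 1500 cells/well). Cytoprotection read as ATP content by ATPlite luminescence.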
ALDH1A1 inh-1: inhibitors of human aldehyde dehydrogenase 1A1; P00352; Purified ALDH1A1, NADH fluorescence, propionaldehyde substrate; Potency, µM (series often up to 75.3 µM), for inactives: at the highest dose activity, negative = inhibition, most hits filed as inhibitors; hit rate 7.3% among 220,000; AID 1030;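 further: potency means the concentration at half of the fitted maximal effect; plate controls were no enzyme wells and a reference inhibitor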
HPGD block: blocks human HPGD enzyme activity; P15428; Potency, µM, for inactives: at the top dose activity change, negative = inhibition, most hits filed as inhibitors; hit rate 4.3% among 150,000; purified HPGD, NADH fluorescence kinetic, PGE2 substrate; further: potency means the concentration at half of the fitted maximal effect; on the % scale 0 is the no-effect control and ±100 the full control effect
Target sequence (P15428 whole entry, looked up): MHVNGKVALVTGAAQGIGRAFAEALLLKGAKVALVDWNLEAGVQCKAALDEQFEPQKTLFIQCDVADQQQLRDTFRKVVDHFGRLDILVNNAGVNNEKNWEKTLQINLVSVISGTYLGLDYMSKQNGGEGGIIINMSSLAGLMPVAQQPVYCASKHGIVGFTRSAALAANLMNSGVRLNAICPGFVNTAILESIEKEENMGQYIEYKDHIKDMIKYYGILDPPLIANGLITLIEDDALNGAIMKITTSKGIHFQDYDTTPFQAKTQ
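NADH formation kinetics: reaction with 30 uM PGE2 and 1 mM NAD+ (final), 20 nM enzyme, Tris-HCl pH 8 with Tween 20, after 15 min compound preincubation at room temperature. Fluorescence change, last versus first of five reads.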
ALDH1A1 inh-2: Blocks ALDH1A1 NADH production, follow-up. hit rate 90% among 90. shares compounds with ALDH1A1 inh-1. Potency, µM (top dose mostly 57.1 µM), without a hit: top-dose activity change, negative = inhibition, actives largely listed as inhibitors. purified ALDH1A1, NADH fluorescence, propionaldehyde/NAD+; calls by dose curve
* = called active by the depositor; [ ] = another dose, or the depositor's remark. Unless noted, the call rests on the fitted dose curve; in most records, active means well fitted inhibition curve with a large enough effect (not every such curve was filed as active); inconclusive means small, poorly fitted or top-dose-only effect, or another doubt; inactive means no such curve, though single readings can be large or run the other way.

Screening Cc1c(C(=O)O)[nH]c2ccc([N+](=O)[O-])cc12 returned HTT aggregate 15.0% and ALDH1A1 inh-1 inconclusive.
For COc1ccc(S(=O)(=O)NCC2CCCN(C(=O)CC3CCCC3)C2)cc1 (configuration not stated) the results were Lamin A splicing 18.5%[46 µM], HTT aggregate 10.3%[9.22 µM], HTT cytoprotect 33.6%[10 µM], ALDH1A1 inh-1 0.794µM* and ALDH1A1 inh-2 0.891µM*.
`Cc1ccc(CNC(=O)c2c[nH]c3ccc(S(=O)(=O)Nc4ccc(C(C)C)cc4)cc3c2=O)cc1` gave Lamin A splicing -25.9%[46 µM].
For O=C(CN(Cc1ccccc1)C(=O)c1cc2c(s1)CCC2)NCc1cccs1 the results were Lamin A splicing 0.7%, HTT aggregate 12.2%, HTT cytoprotect -11.6%, ALDH1A1 inh-1 0.447µM*, HPGD block -1.3% and ALDH1A1 inh-2 0.0708µM*.
`CCOC(=O)N1CCN(Cc2nc3c(c(=O)n(C)c(=O)n3C)n2Cc2cccc(C)c2)CC1` gave Lamin A splicing 2.6%, HTT aggregate 4.2%, HTT cytoprotect -27.5%[0.074 µM], ALDH1A1 inh-1 0.0794µM*, HPGD block -12.6% and ALDH1A1 inh-2 0.0631µM*.
Cn1c(SCC(=O)Nc2ccc3c(c2)OCCO3)nnc1-c1ccco1 was read as Lamin A splicing -6.1%, HTT aggregate 7.6%, HTT cytoprotect 6.2%[10 µM], ALDH1A1 inh-1 0.0316µM* and ALDH1A1 inh-2 25.1µM*.
Screening O=C(CC(Nc1ccccc1Cl)C(=O)O)c1ccccc1 (configuration not stated) returned HTT aggregate 4.1%[9.22 µM], HTT cytoprotect -29.9%, ALDH1A1 inh-1 0.126µM* and ALDH1A1 inh-2 -23.5%.
For CCN(CC)C(=O)CSc1nc2ccccc2c(=O)n1CCC(=O)NCc1ccc(F)cc1 the results were Lamin A splicing -2.2%, HTT aggregate -16.1%, HTT cytoprotect 26.5%[10 µM], ALDH1A1 inh-1 1µM*, HPGD block inconclusive and ALDH1A1 inh-2 1.99µM*.
For CCC(=O)C(C(=O)OC)[C@H](CCc1ccccc1)NC(=O)OC (some centres not stated) the results were HTT cytoprotect 2.4%, ALDH1A1 inh-1 3.0% and HPGD block -6.3%.
CC(C1CCCC(=O)C1)[N+](=O)[O-] (configuration not stated) was read as HTT cytoprotect 17.7%, ALDH1A1 inh-1 -10.9% and HPGD block -1.9%.
For N#Cc1ccc(CSc2nnc(-c3ccccc3)n2Cc2ccco2)cc1 the results were Lamin A splicing inconclusive, HTT aggregate 24.0%, HTT cytoprotect -9.5%, ALDH1A1 inh-1 -3.1% and HPGD block -6.2%.
For COc1ccc([N+](=O)[O-])cc1NC(=O)C(C)N1CCN(C(=O)c2ccco2)CC1 (configuration not stated) the results were HTT aggregate 12.1%, HTT cytoprotect -0.4%[10 µM], ALDH1A1 inh-1 1.26µM* and ALDH1A1 inh-2 3.16µM*.
CC1(O)C(=O)C=C2C=C(c3ccc(C#N)cc3)OC=C2C1=O (configuration not stated) was read as HTT cytoprotect 14.7%, ALDH1A1 inh-1 -15.1% and HPGD block -11.0%.
`Cc1ccc(-c2nc3ccccc3[nH]2)cc1NC(=O)c1ccc2c(c1)OCO2` gave Lamin A splicing 9.6%, HTT aggregate 18.3%, HTT cytoprotect -28.1%, ALDH1A1 inh-1 5.4% and HPGD block -11.3%.
`CC(C)c1nc(N(C)S(C)(=O)=O)nc(-c2ccc(F)cc2)c1/C=C/C(O)CC(O)CC(=O)O` (configuration not stated) gave Lamin A splicing inconclusive, HTT aggregate 0.5%, HTT cytoprotect -81.3%, ALDH1A1 inh-1 0.224µM*, HPGD block -5.4% and ALDH1A1 inh-2 0.126µM*.
`Cc1cc(C)c(-n2nnnc2SCC(=O)c2cc3ccccc3o2)c(C)c1` gave HTT aggregate -5.9%[9.22 µM] and HTT cytoprotect 12.4%[10 µM].

Bioassay records (PubChem BioAssay)
